High-throughput results deposited in PubChem by several laboratories.
Most compounds without a hit are left out; they make up all but 0.9% or so of the library.
RecA splice inh = Mtb RecA intein splicing inhibitors, primary screen, biochemical, fluorescence, HTS; Protein RecA (Mycobacterium tuberculosis (strain ATCC 25618 / H37Rv)), P9WHJ3; cell-free RecA intein splicing; inhibition, % (no concentration beside the values); 0.75% of 290,000 active; in the data active = inhibition above about 30%;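 also: 0% = vehicle wells and 100% = reference inhibitor control wells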
Target sequence (P9WHJ3 whole entry, looked up, canonical isoform): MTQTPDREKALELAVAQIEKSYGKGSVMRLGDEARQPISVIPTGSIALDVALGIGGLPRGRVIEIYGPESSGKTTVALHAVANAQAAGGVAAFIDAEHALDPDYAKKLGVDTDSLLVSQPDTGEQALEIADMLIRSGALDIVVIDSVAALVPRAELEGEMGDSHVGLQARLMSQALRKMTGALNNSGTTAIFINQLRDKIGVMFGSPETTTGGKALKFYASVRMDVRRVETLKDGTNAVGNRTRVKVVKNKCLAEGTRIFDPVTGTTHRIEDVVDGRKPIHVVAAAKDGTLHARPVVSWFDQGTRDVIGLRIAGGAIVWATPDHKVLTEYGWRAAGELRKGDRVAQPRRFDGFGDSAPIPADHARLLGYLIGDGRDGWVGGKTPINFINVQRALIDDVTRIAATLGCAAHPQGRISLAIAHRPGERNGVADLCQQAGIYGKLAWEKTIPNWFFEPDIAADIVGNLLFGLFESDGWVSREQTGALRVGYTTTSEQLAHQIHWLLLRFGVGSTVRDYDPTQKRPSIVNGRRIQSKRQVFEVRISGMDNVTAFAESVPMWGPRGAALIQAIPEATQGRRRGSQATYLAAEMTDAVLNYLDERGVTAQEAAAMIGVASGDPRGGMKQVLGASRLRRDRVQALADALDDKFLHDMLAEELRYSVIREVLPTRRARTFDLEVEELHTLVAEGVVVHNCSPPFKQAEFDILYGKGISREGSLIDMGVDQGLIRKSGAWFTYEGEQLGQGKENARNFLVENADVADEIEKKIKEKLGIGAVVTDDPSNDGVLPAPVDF
FadD28 FP inh = inhibitors of FadD28 bisubstrate probe binding, primary screen, biochemical, fluorescence polarization, single point. 0.22% of 360,000 active. inhibition, % at 12.5 µM. Mycobacterium tuberculosis FadD28 fatty-acid-AMP ligase. AID 588549, 2011; in the data active = inhibition above about 8.5%, passing the limit was not always enough
Mtb UGM inh = M. tuberculosis UGM enzyme inhibitors, primary screen, biochemical, fluorescence polarization, single point; purified UGM, fluorescence polarization probe displacement; inhibition, % at 10 µM; 0.06% of 320,000 active; UDP-galactopyranose mutase (Mycobacterium tuberculosis (strain ATCC 25618 / H37Rv)), …; in the data active = inhibition above about 10%, passing the limit was not always enough
TcdB inh = TcdB glycohydrolase inhibitors, primary screen, biochemical, single point, plate reader; Toxin B (Clostridioides difficile), P18177; TcdB glycohydrolase enzymatic assay; inhibition, % at 9.99 µM; 0.24% of 350,000 active; in the data active = inhibition above about 10%
Rv3671c inh = Rv3671c serine protease inhibitors, primary screen, biochemical, fluorescence polarization, M. tuberculosis H37Rv; P9WHR9; inhibition, % at 5.96 µM; 0.048% of 320,000 active; AID 2606, 2010; in the data active = inhibition above about 38%;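 also: extracellular domain of Rv3671c used as enzyme; 0% = enzyme with DMSO and 100% = no enzyme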
BioA inh = M. tuberculosis BioA enzyme inhibitors, primary screen, biochemical, plate reader, single point, HTS; 7,8-diaminopelargonic acid synthase BioA (Mycobacterium tuberculosis); purified M. tuberculosis BioA enzyme; inhibition, % at 9.99 µM; 0.096% of 360,000 active; AID 602481, 2012; in the data active = inhibition above about 40%
* = called active by the depositor; · = no result given; ! = a repeat was not active.

SMILES | RecA splice inh | FadD28 FP inh | Mtb UGM inh | TcdB inh | Rv3671c inh | BioA inh
Cc1cccc(C)c1NC(=O)COC(=O)c1c2c(nc3ccccc13)/C(=C\c1ccc3c(c1)OCO3)CCC2 | · | -3 | 19* | 0 | 3 | ·
CC1(C)CC(CCNC(=O)CCl)(c2ccccc2)CCO1 (stereo not given) | 32* | -3 | -2 | 1 | 8 | 5
COc1ccc(CCNc2cc(N3CCN(C(=O)c4ccc(C)cc4)CC3)ccc2[N+](=O)[O-])cc1OC | -3 | · | -2 | · | 43* | ·
CCCC(=O)Nc1ccc2c(c1)C(=O)N(C)C[C@@H](OC)[C@@H](C)CN(Cc1nccs1)[C@H](C)CO2 | · | · | · | · | · | -1
NS(=O)(=O)c1ccc(N=Nc2c(O)[nH]c(=S)[nH]c2=O)cc1 | 34* | -3 | -1 | 1 | -1 | 1
COCC(=O)N1[C@@H](CO)[C@@H](c2ccc(-c3cccc(OC)c3)cc2)C12CN(C(C)=O)C2 | · | · | · | -2 | · | ·
COc1ccc(C(=O)N(c2ccc(OC)cc2)S(=O)(=O)c2cccs2)cc1 | 2 | -2 | -1 | 1 | 0 | ·
O=C(O)c1cccc(-n2cccc2/C=C/[N+](=O)[O-])c1 | -2 | 13* | 1 | 0 | 11 | ·
O=C(N[C@@H]1CC[C@H](CCNS(=O)(=O)c2ccc(Cl)cc2)O[C@@H]1CO)c1cccc(F)c1 | · | · | · | -2 | · | 5
Cc1ccc(SCc2[nH]nc3c2C(c2cccnc2)C(C#N)=C(N)O3)cc1 (stereo not given) | 13 | -1 | 1 | 1 | -16 | 3
Cc1c(C#N)c(NC(=O)CCl)n(Cc2ccccc2)c1C | 44* | -3 | -3 | 1 | 9 | 1
O=C(NCC[C@H]1CC[C@H](NC(=O)c2cnccn2)[C@@H](CO)O1)Nc1ccc(Cl)cc1 | · | · | · | -1 | · | -2
Cc1ccccc1N1C(=O)C(Cl)=C(N2CCCCCC2)C1=O | 8 | -1 | -3 | · | -11 | -2
O=S(=O)(c1ccccc1)c1ncc(C(F)(F)F)cc1O | 3 | -2 | 3 | 2 | 2 | -1
CN(CCOc1ccccc1)CCOc1ccccc1 | -1 | 1 | 2 | 3 | -7 | 1
CCc1cccc2c(C(=O)COC(=O)c3ccc([N+](=O)[O-])s3)c[nH]c12 | -1 | 33* | 0 | 0 | -18 | ·
COc1ccc(Br)cc1C(=O)Nc1ccc(C(=O)O)cc1 | 0 | -4 | 1 | 1 | -5 | -1
C=Cc1c(C)c2cc3[nH]c(cc4nc(cc5nc(cc1[nH]2)C(C)=C5CCC(=O)O)C(CCC(=O)O)=C4C)c(C)c3C=C | 22 | 43*! | -3 | -2 | 32 | 1
Nc1ccc2nonc2c1[N+](=O)[O-] | · | -4 | 23* | -1 | -3 | -20
Cc1ccc(C2CC(c3cccs3)=NN2C(=O)CSC2=NCCS2)cc1 (stereo not given) | 57* | 0 | -3 | -1 | -2 | 0
CC1(C)Cc2c(cnn2-c2cccc(F)c2)C(NC(=O)c2ccc(=O)[nH]n2)C1 (stereo not given) | 0 | 0 | -3 | 1 | -10 | 9
O=C1/C(=C/C=C/c2ccco2)SC(=S)N1NS(=O)(=O)c1ccccc1 | · | 47* | -1 | -2 | 5 | -3
O=C(Nc1c[nH]c(=O)[nH]c1=O)c1ccccc1Br | -1 | -4 | -1 | 0 | 6 | -1
CCC(=O)N1CC2(C1)[C@H](c1ccccc1)[C@H](CO)N2CCC(F)(F)F | · | · | · | 0 | · | ·
C/C(=N\OCC(=O)Nc1nc2ccccc2s1)c1ccccc1 | 12 | -2 | 2 | 10* | -9 | ·
SMILES | RecA splice inh | FadD28 FP inh | Mtb UGM inh | TcdB inh | Rv3671c inh | BioA inh
CNC[C@H]1Oc2cc(-c3ccncc3)ccc2S(=O)(=O)N([C@H](C)CO)C[C@@H]1C | · | · | · | · | · | -1
CN1CCN(C(=O)C[C@H]2C=C[C@@H](NC(=O)c3ccc4c(c3)OCO4)[C@@H](CO)O2)CC1 | · | · | · | -2 | · | ·
CN1c2ccc(-c3ccccc3)cc2[C@@H]2[C@@H](CCN2C(=O)CN2CCOCC2)[C@@H]1CO | · | · | · | 12* | · | 5
CC(N)=Nc1ccc([N+](=O)[O-])cc1 | 1 | -4 | 14* | · | -2 | -1
COC(=O)C1=C(c2ccc(OCc3ccccc3)cc2)C[C@@H]2CC[C@H]1N2C(=O)NCCCc1ccccc1 | · | 0 | 1 | 12* | 0 | -1
CCCc1[nH]nc2c1C(c1cccnc1)C(C#N)=C(N)O2 (stereo not given) | · | -3 | 0 | · | -1 | -1
C[C@@H]1CN([C@@H](C)CO)C(=O)CCCn2cc(nn2)CO[C@@H]1CN(C)Cc1ccc(C(=O)O)cc1 | · | · | · | 0 | · | ·
C=CCc1cccc(C=Nc2cc(Br)ccc2O)c1O | 0 | -1 | 0 | · | 9 | 1
COc1ccc2c3c(n(C)c2c1)[C@H](CO)N(C(=O)Nc1ccc(F)cc1)CC31CN(C(=O)c2ccccc2F)C1 | · | · | · | 1 | · | ·
Cc1ccc(C(O)(C(=O)NN(C(=O)c2ccccc2)c2ccccc2)c2ccc(C)cc2)cc1 | 0 | -3 | 1 | 0 | -48 | ·
COc1cc(/C=N/NC2=NCCCCC2)ccc1O | -4 | 0 | 2 | 14* | -3 | -1
Cc1ccc(NC(=O)c2cnc(SCC(=O)NCC3CCCO3)n(C)c2=O)cc1C (stereo not given) | 51* | -1 | 0 | 2 | -32 | -1
C[C@H](CO)N1C[C@H](C)[C@@H](CN(C)C(=O)CCC(F)(F)F)OCCCC[C@H](C)Oc2ccc(NS(=O)(=O)c3ccc(F)cc3)cc2C1=O | · | · | · | 0 | · | 0
O=C(COc1ccc2c(-c3ccccc3)cc(=O)oc2c1)NCc1ccccn1 | 3 | -3 | 1 | -2 | -11 | 4
COc1ccc(Br)cc1C(=O)Nc1ccc(O)cc1 | 7 | -1 | 2 | 24* | 2 | 1
COC(=O)C1=C(c2cccc(OCc3ccccc3)c2)C[C@@H]2CC[C@H]1N2C(=O)NCCCc1ccccc1 | · | -3 | 1 | 3 | -15 | 2
CN(C)[C@@H]1C(=O)C(C(N)=O)=C(O)[C@@]2(O)C(=O)C3=C(O)c4c(O)cccc4[C@@](C)(O)C3[C@H](O)C12 (stereo not given in full) | -9 | 31*! | 0 | -5 | 17 | 0
O=c1ccc2cc(O)c(O)cc2o1 | -155 | -4 | 6 | 13* | 5 | 0
COc1cccc(-c2ccc([C@@H]3[C@@H](CO)N4C(=O)CN(C(=O)NC(C)C)C[C@@H]34)cc2)c1 | · | · | · | 0 | · | ·
Cc1ccc(-c2cc(-c3ccc(C)cc3)[n+](-c3ccccc3)c(-c3ccc(C)cc3)c2)cc1 | 24 | -3 | 0 | · | -7 | 31
